In PubChem BioAssay (NCI) one finds growth data, which are given here for 40 compounds.

This is part of a sample that, as a whole, favours compounds with a hit. Of some 83,000 tested, about 20% had one in any assay.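 48-hour exposure, single concentration, 96-well plates; percent growth endpoint where 0 means no net growth. Active: below 10.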 A number with no mark means an inactive call. Activity calls are given as the source filed them.

In the test the test system is HCC-2998 colon. The test is described as follows: NCI-60 one-dose screen, 48 h (100 = growth as untreated, 0 = no growth, -100 = all killed). The following applies: 10 µM unless noted. Here is the method:
Growth inhibition of the HCC-2998 human tumor cell line is measured as a screen for anti-cancer activity. Cells are grown in 96 well plates and exposed to the test compound for 48 hours. Compounds are tested at a single concentration, which is 10^-5 M for most compounds. The reported endpoint is percent growth (GI% or GIPRCNT), where numbers from 0 - 100% represent growth inhibition, and numbers from -100% - 0 represent cell death. For example, a value of 40 represents 60% growth inhibition. A value of 0 means no net growth occurred over the course of the experiment. A value of -40 indicates 40% of cells at the beginning of the experiment died by the end of the experiment. A value of -100 means all cells are dead at the end of the experiment.
NCI-60 Human Tumor Cell Lines Screen was performed using the standard one-dose NCI protocol, which is described in more detail at https://dtp.cancer.gov/discovery_development/nci-60/default.htm.
Compounds with GIPRCNT values below 10 were considered active. Activity score was based on GIPRCNT using the following formula: […]
Score is 0 for GIPRCNT values of 100 or above, 50 for GIPRCNT values of 0, and 100 for GIPRCNT values of -100.
Consider `O=C(Cc1ccccc1)NC(c1ccc(Cl)cc1)c1c(O)ccc2ccccc12` (stereo not given), for which the growth is 24.8%. In the case of `O=C(/C=C/c1ccc(F)cc1)c1ccc(Nc2nc(NCCO)nc(Nc3ccc(Cl)cc3)n2)cc1`, the growth was 29.9%. With `CC(C)CCNCC(O)Cn1c2ccccc2c2ccccc21` (stereo not given), the growth was 12.1%. As to `COc1cc(C2C(C#N)=C(N)OC3=C2C(=O)c2ccccc2C3=O)cc(OC)c1OC` (stereo not given), the growth is 30.4%. Consider `O=C(CCc1nnc2sc(Cc3ccccc3Cl)nn12)c1nc2ncccc2[nH]1`, for which the growth was 87.7%. As for `CN1C(=O)N(C)C2C1NN=c1s/c(=C\c3c[nH]c4ccccc34)c(=O)n12` (stereo not given), the growth is 27.3%.

Turning to `Cc1nc(Nc2ccccn2)sc1C(=O)/C=C/c1ccc(Cl)cc1`, the growth was 21.6%. Under `CN1CCN(Cc2ccc(C(=O)Nc3cncc(C#Cc4cnc5cccnn45)c3)cc2C(F)(F)F)CC1` stands 90%; under `COc1cccc(/C=C/C(=O)c2c(C)nc3ccccc3c2/C=C/c2ccccc2)c1OC`, 41.1%.

Take `O=c1oc2ccc(Br)cc2c(=O)n1-c1ccc(F)cc1F`: the growth is 17.4%. Consider `O=CCCCC(O)C=O` (stereo not given), for which the growth was 105%. Under `O=C(Nc1ccc(N2CCNCC2)cn1)c1[nH]ncc1Nc1ncnc2sc3c(c12)CCC3` stands 33.8%; under `COc1cc(C(C)n2cc(-c3ccccc3)nn2)ccc1OC1CCCC1` (stereo not given), 70.4%; under `O=C(Nc1ccc(Br)cc1F)c1cc(Cl)ccc1O`, 9.31% (active). For `CCCCC1COc2cccc3c2N1C=C/C3=C\C(=O)N(C)c1ccccc1` (stereo not given), the growth is 71.1%. For `O=C(/C=C/c1ccccn1)c1ccc(OCc2nnc(-c3ccc(Cl)cc3)o2)cc1`, the growth is 28%. `COc1cccc2c1C=C1CCCCC3=Cc4c(OC)cccc4OC13O2`: the growth is 71.1%. On to `CN1CCN(c2nc(Nc3ccc(O)cc3)nc3ccccc23)CC1`, for which the growth was 46.1%.

Turning to `COc1ccccc1N1C(=N)S/C(=C\c2ccc(OCc3ccccc3F)cc2)C1=O`, the growth was 109%.

Regarding `Nc1cccc(Nc2cc(S(=O)(=O)O)c(N)c3c2C(=O)c2ccccc2C3=O)c1`, the growth is 120%.

As to `COC(=O)c1ccc(NC(=O)CSc2nc3ccccc3c(=O)n2-c2ccccc2)cc1`, the growth is 98.8%. The figure for `O=C1OC(c2ccccc2)(c2ccccc2)c2ccsc21` is 127%; for `O=c1c(-c2nc3ccccc3[nH]2)cc2ccccc2n1Cc1cn(Cc2ccccc2Cl)nn1` it is 78.3%; for `CCOc1ccc2nc(C)cc(Nc3ccc(Br)cc3)c2c1` it is 117%. The figure for `c1ccc(-c2ccc(-c3nc4ccccc4[nH]3)cc2)cc1` is 88.3%; for `COc1cc(/C=C/C(=O)N2c3ccccc3CC2C)c(OC)c2c1OCO2` (stereo not given) it is 100%; for `COc1cc(/C(C#N)=C/c2nc3c(N4CCOCC4)nc(Cl)nc3n2C)cc(OC)c1OC` it is 7.16% (active). Under `CCOC(=O)C1=C(C)N=c2s/c(=C\c3ccccc3O)c(=O)n2C1c1ccc(OC)c2ccccc12` (stereo not given) stands -86.7% (active); under `O=c1oc2ccc(F)cc2c(=O)n1-c1ccc(I)cc1F`, 14.6%; under `COc1c(B(O)O)cccc1-c1nc2ccc3n[nH]c(F)c3c2c2c1CCCC2`, 116%. With `Cc1ccc(F)cc1NC(=O)c1cc(Cl)ccc1Nc1ccccc1`, the growth was 28.2%. As to `COc1cc2nc(NC3CCCC3)nc(NC3CCN(C(C)C)CC3)c2cc1OC`, the growth is 29.6%. For `NS(=O)(=O)c1ccc(CCN=C=S)cc1`, the growth was 81.1%.

For the compound `O=c1oc2ccc(I)cc2c(=O)n1-c1ccc(Cl)cc1F`, the growth is 16.9%. Under `Nc1nonc1-n1nncc1-c1cccnc1` stands 112%. In the case of `CNCCNc1nc2ccccc2c2c(=O)c3cc(OC)ccc3sc12`, the growth was -68.7% (active). The figure for `COc1nc2c(c(=O)n1C)N=C1c3ccccc3C(=O)C1C(c1ccccc1)N2` (stereo not given) is 106%.

Turning to `O=c1oc2ccc(F)cc2c(=O)n1-c1ccc(Cl)cc1F`, the growth was 9.7% (active). The figure for `Cn1nc(C(C)(C)C)cc1NC(=O)Cc1ccc(/C=C2\C(=O)Nc3ccccc32)cc1` is 96.3%.

Take `CCN1C(=O)N(c2ccccc2)C2NN=c3s/c(=C4\C(=O)N(C(C)C)c5ccccc54)c(=O)n3C21` (stereo not given): the growth is 33.4%.
